A selection: hits, their analogues and other compounds. The true share with any hit is near 2.6%.
PABP1 MLLE inh – inhibitors of microRNA-mediated deadenylation, human PABP1 MLLE binding. P11940. GST-MLLE / FITC-PAM2 fluorescence polarization. inhibition, % at 20 µM. 360,000 compounds, 0.36% hits. AID 588489; in the data active means inhibition above about 35%, passing the limit was not always enough;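 further: plate controls were DMSO wells with GST-MLLE for no effect and wells lacking GST-MLLE protein for full effect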
eIF4H inh – inhibitors of RNA binding by human eIF4H | 290,000 compounds, 0.94% hits | Q15056 | inhibition, % at 35 µM | eIF4H fluorescence polarization binding assay;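 further: calls also rest on retests at 20 µM and on dose response follow-up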
PABP FP inh – PABP-poly(A) binding inhibition; 290,000 compounds, 1% hits; P11940; calls only at 35 µM; PABP-poly(A) RNA binding, fluorescence polarization; AID 2014;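 further: calls also rest on retests at 20 µM and on dose response follow-up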
APOBEC3G inh – blocks human APOBEC3G single-stranded DNA deamination | 330,000 compounds, 0.28% hits | recombinant A3G, ssDNA deamination FAM/TAMRA fluorescence | inhibition, % at 20 µM;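 active means inhibition of at least 40% at 20 µM, with no more than 30% in the related APOBEC3A deaminase screen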;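 further: plate controls were DMSO wells with A3G for no effect and wells lacking A3G enzyme for full effect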
APOBEC3A inh – blocks human APOBEC3A ssDNA deamination | P31941 | recombinant A3A, FAM/TAMRA ssDNA deamination fluorescence | 330,000 compounds, 0.41% hits | inhibition, % at 20 µM;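 active means at least 40% inhibition at 20 µM here, with at most 30% in a related deaminase screen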;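 further: plate controls were A3A with DMSO for no effect and wells lacking A3A enzyme for full effect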
PHOSPHO1 inh – inhibitors of human PHOSPHO1 phosphatase; Q8TCT1; recombinant PHOSPHO1, absorbance phosphatase assay; inhibition, % at 13.3 µM; 290,000 compounds, 1.1% hits; AID 1565; in the data active means inhibition above about 60%
Target sequence (Q8TCT1 whole entry, looked up): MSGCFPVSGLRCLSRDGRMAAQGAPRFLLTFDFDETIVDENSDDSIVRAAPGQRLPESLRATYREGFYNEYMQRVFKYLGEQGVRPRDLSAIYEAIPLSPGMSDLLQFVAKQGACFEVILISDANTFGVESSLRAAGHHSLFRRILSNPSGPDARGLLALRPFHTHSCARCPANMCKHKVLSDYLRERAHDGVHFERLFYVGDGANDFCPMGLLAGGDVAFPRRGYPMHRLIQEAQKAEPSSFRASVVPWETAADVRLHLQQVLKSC
APOBEC3G confirm – APOBEC3G (human) deaminase inhibition, confirmed; AID 493152; shares compounds with APOBEC3G inh; recombinant A3G ssDNA deaminase, UDG/FAM-TAMRA fluorescence; inhibition, % at 20 µM; 890 compounds, 72% hits;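 active means inhibition reaching a set limit in any replicate at 20 µM, the limit being 80% of the first screen's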
UDG ctr A3G – inhibits E. coli UDG, flagging false APOBEC3G inhibitors | shares compounds with APOBEC3G inh | UDG counterscreen, FAM/TAMRA oligo fluorescence | inhibition, % at 20 µM | 710 tested, under 10 active;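 active means compounds giving 40% or more inhibition at 20 µM in any one of the three replicates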;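 further: plate controls were DMSO wells with UDG and oligo for no effect and DMSO wells lacking both for full effect; inhibitors lower the FAM signal released by uracil excision and alkaline cleavage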
Target sequence (P12295 whole entry, looked up): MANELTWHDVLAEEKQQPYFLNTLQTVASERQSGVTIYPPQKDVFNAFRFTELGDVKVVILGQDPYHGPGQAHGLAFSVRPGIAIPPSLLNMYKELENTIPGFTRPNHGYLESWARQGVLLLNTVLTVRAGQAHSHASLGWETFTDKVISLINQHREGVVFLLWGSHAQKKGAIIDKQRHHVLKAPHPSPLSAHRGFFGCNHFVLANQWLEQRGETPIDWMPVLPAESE
The depositor's hits bear a star; i = inactive; ? = inconclusive; nt = not tested or not shown; + = active, no number. Unless noted, how the calls were made is not given here.

SMILES	PABP1 MLLE inh	eIF4H inh	PABP FP inh	APOBEC3G inh	APOBEC3A inh	PHOSPHO1 inh	APOBEC3G confirm	UDG ctr A3G
Cc1cc([N+](=O)[O-])nn1CC(=O)NC1CCCCC1	1	6	i	2	3	10	nt	nt
COc1cc(N=c2ssnc2Cl)cc(OC)c1	28	-8	i	65*	0	48	65*	nt
O=C(CSc1ncccc1-c1nc2ccccc2[nH]1)NC1CC1	0	-3	i	-1	6	13	nt	nt
c1ccc(Nc2nc(-c3ccccc3)ns2)cc1	0	-11	i	0	2	-13	nt	nt
CS(=O)(=O)c1ccc2nc(NC(NC(=O)c3ccco3)(C(F)(F)F)C(F)(F)F)sc2c1	4	-5	i	-2	0	-3	nt	nt
CC1CCC2(CC1)NC(=S)N(c1ccccc1)N2 (centres undefined)	-47	-3	i	61*	0	100*	23*	3
COC(=O)c1[nH]c2cc(C)ccc2c1NC(=O)CN1CCc2cc(OC)c(OC)cc2C1	-5	-9	i	-8	-1	7	nt	nt
C(=N/N1CCN(c2ccccc2)CC1)/c1ccncc1	9	9	i	43*	-3	57	-7	-4
CC[n+]1ccc(/C=C/c2ccc(N(C)C)cc2)c2ccccc21	-126	0	i	nt	nt	28	nt	nt
Nc1nnc(SC2CC(=O)N(c3ccccc3)C2=O)s1 (centres undefined)	42*	2	i	42*	0	98*	25	nt
CCCCCCn1c(SCC(=O)OC)nc2c1c(=O)[nH]c(=O)n2C	18	-12	i	45*	0	83*	68*	-4
COc1ccc(OC)c(NC(=O)c2ccccc2N(C)S(=O)(=O)c2ccc(C)cc2)c1	-13	-3	i	-8	-5	29	nt	nt
Cc1nnn(-c2nonc2N)c1C(=O)N/N=C/c1ccccc1O	-16	-5	i	44*	24	-17	40*	3
Cc1ccccc1N=C1NC(=O)/C(=C/c2cccn2C)S1	-62	1	i	-5	-2	36	nt	nt
Cc1c(C(=O)NC(c2ccccn2)C(F)(F)F)oc2c(F)cccc12 (centres undefined)	-5	-4	i	-9	-3	16	nt	nt
Cc1cc(C)c2c(=O)n(CC(=O)N3CCC(Cc4ccccc4)CC3)sc2n1	nt	-2	i	43*	2	-28	58*	nt
Oc1ccc(/C=N/n2c(COc3ccccc3)n[nH]c2=S)cc1O	4	4	i	43*	-8	19	77*	-2
Cc1ccc(S(=O)(=O)C(C#N)c2nc3ccccc3nc2N2CCCC2)cc1 (centres undefined)	0	?	?	45*	-4	-8	7	-3
S=c1[nH]nc(-c2cccs2)n1C1CCCCC1	22	-1	i	45*	-8	-40	83*	-3
S=c1[nH]nc(COc2ccccc2)n1/N=C/c1cccnc1	-39	0	i	56*	-1	46	77*	-3
CCNC(=S)NNC(=O)c1cc(-c2cccc(OCC)c2)nc2ccccc12	10	18	i	-7	-2	43	nt	nt
CC(=O)OCC1OC(COC(C)=O)(c2ccc(C)cc2)C(OC(C)=O)C1OC(C)=O (centres undefined)	13	nt	nt	nt	nt	nt	nt	nt
CCc1ccc(-n2c(C)n[nH]c2=S)cc1	-22	-5	i	56*	-6	24	61*	2
S=c1[nH]nc(C2CCCCC2)n1/N=C/c1ccccn1	-22	-7	i	51*	-4	-99	79*	4
O=c1c2c([N+](=O)[O-])cc([N+](=O)[O-])cc2sn1Cc1ccccc1	33	-1	i	70*	0	-12	76*	-1
SMILES	PABP1 MLLE inh	eIF4H inh	PABP FP inh	APOBEC3G inh	APOBEC3A inh	PHOSPHO1 inh	APOBEC3G confirm	UDG ctr A3G
Cc1cc(C)c2[nH]c(=S)cc(C)c2c1	21	-5	i	73*	-4	104*	+	-2
CCCNC(=O)C1(C)CCN(Cc2ccc(OCc3ccccc3)cc2)C1 (centres undefined)	-13	nt	nt	nt	nt	nt	nt	nt
CCOC(=O)c1c(NC(C)=O)sc2c1CCC(C=O)=C2Sc1ccccc1	26	-1	i	41*	-4	91*	2	3
CCCCN1C(=O)C(O)=C(C(C)=O)C1c1ccccc1[N+](=O)[O-] (centres undefined)	0	-1	i	-6	-2	26	nt	nt
Cc1cccc(NC(=S)NNC(=O)c2ccccc2Br)c1	22	14	i	-9	-1	40	nt	nt
CCOc1ccccc1-c1nnc(SCC(=O)NC2(C#N)CCCC2)o1	-6	nt	nt	-2	2	nt	nt	nt
COC(=O)[C@]1(C)N[C@H](CN(C)C(=O)COc2ccccc2)[C@@H]2C(=O)N(C)C(=O)[C@@H]21	4	nt	nt	74*	0	nt	3	nt
Cc1ccc(S(=O)(=O)NCC(=O)N(CC2CCCO2)C(C(=O)NC2CCCCC2)C(C)C)cc1 (centres undefined)	16	-4	i	-13	-6	40	nt	nt
CCCc1cc2c(OC(=O)CC)c(-c3ccc(C(=O)OCC)o3)c(=O)oc2cc1OC	-10	11	i	6	0	2	nt	nt
O=c1c2c([N+](=O)[O-])cc([N+](=O)[O-])cc2sn1-c1ccc(Br)cc1	3	-1	i	75*	4	89*	72*	nt
S=c1cnc2ccccc2[nH]1	25	-10	i	62*	-5	-55	84*	3
O=C(N/N=C1\C2CN3CCN(C2)CC1(c1ccccc1)C3)Nc1ccccc1	-19	0	i	-3	3	19	nt	nt
Cc1cc(NC(c2cccnc2)c2ccc3cccnc3c2O)no1 (centres undefined)	8	17	i	-4	-2	21	nt	nt
Cc1cc(C)c(S(=O)(=O)CCC(C)C)c(=O)[nH]1	-5	-1	i	-7	-3	6	nt	nt
COc1ccc(CNC(=O)c2cc3ccccc3o2)cc1OC	-11	2	i	71*	-3	14	-3	1
c1ccc(CCc2nn3c(Cn4nnc5ccccc54)nnc3s2)cc1	27	-4	i	32	4	37	nt	nt
CCNc1nc(NCC)n2c(SCC(=O)Nc3ccc(CC)cc3)nnc2n1	-13	nt	nt	49*	3	nt	47*	-1
Cn1cnnc1SCc1ccccc1	-7	6	i	0	2	13	nt	nt
O=C(N1CCOCC1)N1CCN(S(=O)(=O)c2cccc([N+](=O)[O-])c2)CC1	19	1	i	2	0	-4	nt	nt
CCCNC(=O)c1onc(CSc2ccc(Cl)cc2)c1C(=O)NCCOC	8	nt	nt	-4	-1	nt	nt	nt
O=C(c1ccccc1)c1ccc2nc(-c3ccco3)c(-c3ccco3)nc2c1	2	96	i	42	60	-103	nt	nt
